# According to PubChem BioAssay AID651673 (Broad Institute, 2012):
# This is one part of the list. A number with no mark means an inactive call.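 How the source made its calls: active means signal drop giving an AC50 within twice the top valid tested concentration of each sample (actives reach about 35 µM in these data); inactive means activity opposite to expected, plus the rest.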
# Test: acridine orange displacement from DNA – biochemical, fluorescence polarization, cherry-pick, artefact control for RAD54 inhibitor project, dose response (AID 651673);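 further: polarization loss reports compound binding to salmon sperm DNA; 0% = neutral control median and -100% = 10 µM mitoxantrone control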
# Details: 20 min; series mostly up to 35 µM; activity change, negative = DNA binding: at the top concentration
row,SMILES,"activity change, negative = DNA binding [%]"
1,c1ccc(-c2nnc(SCc3nc4ccccc4[nH]3)o2)cc1,0.107
2,COc1ccc(CCn2c(=N)c(C(=O)NCC3CCCO3)cc3c(=O)n4cccc(C)c4nc32)cc1OC (stereo not drawn),-13
3,CCOCCCNC(=S)Nc1ccc2nc(N3CCN(CC)CC3)cc(C)c2c1,-9.47
4,CN1CCN(CCCNC(=O)c2cc3c(=O)oc4ccccc4c3s2)CC1,-21
5,CCN(CC)CCn1c2ccc(Cl)cc2c2nc(C)sc21,-1.63
6,COc1ccccc1C(=O)C(O)c1ccccc1OC (stereo not drawn),-5.88
7,COC(=O)c1c(NC(=O)c2ccc(S(=O)(=O)N3CCOCC3)cc2)sc2c1CCN(C(C)C)C2,14.2
8,CN(C)CCN(C(=O)CN1C(=O)c2ccccc2C1=O)c1nc2cc3c(cc2s1)OCCO3,1.9
9,COc1cccc2sc3cc(NCC[C@@H]4CCCN4C)ccc3c(=O)c12,-7.26
10,Cc1cc2oc3ccc(NCCC4CCCN4C)cc3c(=O)c2cc1C (stereo not drawn),-3.62
11,Cc1nc2ccccc2c2oc(C(=O)NCCCN3CCC(C)CC3)cc12,-13.5
12,CC1CCc2sc3nc(N4CCN(CCO)CC4)n4ncnc4c3c2C1 (stereo not drawn),9.08
13,COc1ccc(C(=O)Nc2cc(C)c(NC(=O)c3ccccc3OC)cn2)cc1,-5.9
14,Cc1cccn2c(=O)c3cc(C#N)c(=O)n(CCCN4CCOCC4)c3nc12,-9.39
15,CCN(CC)CCCNC(=O)c1cc2c(=O)[nH]c3ccc(C)cc3c2s1,-18.1
16,O=C(NCCCN1CCOCC1)c1cnn2c(-c3ccccc3)cc(-c3ccccc3)nc12,-0.136
17,CCOC(=O)C1C(=O)NC(N2CCN(c3ccccc3)CC2)=NC1c1ccco1 (stereo not drawn),3.21
18,CCn1c(=N)c(C(=O)NCCCOC)cc2c(=O)n3cccc(C)c3nc21,-6.19
